High-throughput results: PubChem, The Scripps Research Institute Molecular Screening Center
hgDAF12 agonist – agonists of H. glycines DAF-12 nuclear receptor | HEK293 GAL4-hgDAF12 UAS-luciferase reporter, agonist luminescence; normalized to butyrate control | activation, % at 6.8 µM | 1.8% of 370,000 active | AID 687014;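 active means activation above a cutoff set at the mean of all screened compounds plus 3 SD, cut at about 10% in these data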
DAX1 inh-1 – DAX1 (NR0B1) inhibition, primary screen | HEK293T StAR-luciferase reporter, SF-1/DAX-1 repression relief | inhibition, % at 6.8 µM | 1.1% of 370,000 active;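 active means inhibition above the mean over all tested compounds plus 3 SD, cut at about 3.6% in these data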;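 further: higher inhibition means more luminescence from relief of DAX-1 repression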
hcDAF12 agonist – activates DAF-12 receptor from parasite H. contortus; activation, % at 6.8 µM; HEK293 hcDAF-12 lit1-tk-luc reporter, luminescence; 0% DMSO, 100% Δ7-dafachronic acid; 1.4% of 370,000 active;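 active means activation above the mean of all tested compounds plus 3 SD, cut at about 5.5% in these data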
DAX1 inh-2 – inhibits human nuclear receptor DAX1 | P51843 | HEK293 Gal4-DAX1 luciferase reporter, luminescence | inhibition, % at 6.75 µM | 0.99% of 340,000 active;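 active means inhibition above the mean over all tested compounds plus 3 SD, cut at about 4.2% in these data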;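 further: inhibition shows as a rise in luminescence from relieved DAX1 repression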
Target sequence (P51843 207-470 limits assumed): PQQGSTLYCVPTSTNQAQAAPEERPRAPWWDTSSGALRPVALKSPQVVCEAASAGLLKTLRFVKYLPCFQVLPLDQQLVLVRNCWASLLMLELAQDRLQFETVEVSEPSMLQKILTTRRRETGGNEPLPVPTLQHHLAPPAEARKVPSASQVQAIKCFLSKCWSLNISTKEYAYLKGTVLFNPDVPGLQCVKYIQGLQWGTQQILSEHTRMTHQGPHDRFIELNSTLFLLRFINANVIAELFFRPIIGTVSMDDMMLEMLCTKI
ssDAF12 agonist – activators of S. stercoralis DAF-12 nuclear receptor. 1% of 370,000 active. AID 652126. activation, % at 6.8 µM. HEK293 ssDAF-12/GRIP1 lit1-tk-luc reporter, luminescence; % of 3 µM dafachronic acid response;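 active means activation above the mean over all tested compounds plus 3 SD, cut at about 0.9% in these data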
Hits are given with their value. Only some compounds are listed: those with a hit (about 4.1% of all), similar ones and a draw of the others.

Results for Cc1ccccc1Cn1cc(COC(=O)N2CCOCC2)nn1 ?
hgDAF12 agonist: inactive; DAX1 inh-1: inactive; hcDAF12 agonist: inactive; ssDAF12 agonist: inactive

What do the screens show for `CCC(CO)Nc1ccn2nc(-c3cccc(Cl)c3)cc2n1` (stereo unspecified)?
hgDAF12 agonist: 13; DAX1 inh-1: 3.9; hcDAF12 agonist: inactive; ssDAF12 agonist: inactive

What do the screens show for `CCOC(=O)/C=C1/N(C)c2ccccc2C1(C)C`?
hgDAF12 agonist: inactive; DAX1 inh-1: inactive; hcDAF12 agonist: inactive; DAX1 inh-2: 6.1; ssDAF12 agonist: inactive

Results for CN1CCN(C(=S)c2ccc([N+](=O)[O-])cc2)CC1 ?
hgDAF12 agonist: inactive; DAX1 inh-1: inactive; hcDAF12 agonist: inactive; DAX1 inh-2: inactive; ssDAF12 agonist: inactive

How did COC(=O)C[C@@H]1CC[C@@H]2[C@@H](COc3ccc(NC(=O)Nc4cccc(Cl)c4)cc3C(=O)N2C)O1 do in these assays?
hgDAF12 agonist: inactive; DAX1 inh-1: inactive; hcDAF12 agonist: inactive; ssDAF12 agonist: inactive

How did C=CCN1[C@@H](C)COc2cccc(F)c2S1(=O)=O do in these assays?
hgDAF12 agonist: inactive; DAX1 inh-1: inactive; hcDAF12 agonist: inactive; ssDAF12 agonist: inactive

What do the screens show for `C=CCCC1CN(Cc2ccc(OC)cc2)S(=O)(=O)c2c(Oc3cc(C)c(C)c(C)c3)cccc2O1` (stereo unspecified)?
hgDAF12 agonist: inactive; DAX1 inh-1: inactive; hcDAF12 agonist: inactive; ssDAF12 agonist: inactive

Results for O=C(NCCc1ccccc1)C1CCN(C(=O)c2ccc([N+](=O)[O-])cc2)CC1 ?
hgDAF12 agonist: inactive; DAX1 inh-1: inactive; hcDAF12 agonist: inactive; DAX1 inh-2: inactive; ssDAF12 agonist: 0.9

How did Fc1ccccc1-c1nc(-c2ccncc2)no1 do in these assays?
hgDAF12 agonist: inactive; DAX1 inh-1: inactive; hcDAF12 agonist: inactive; DAX1 inh-2: 4.8; ssDAF12 agonist: 1.1

What do the screens show for `Cc1cccc(C(=O)Nc2nc3ncccn3c2-c2ccc(C(F)(F)F)cc2)c1`?
hgDAF12 agonist: inactive; DAX1 inh-1: inactive; hcDAF12 agonist: inactive; ssDAF12 agonist: inactive

How did Cn1c(N)c(C(=O)COC(=O)CSc2ccccc2)c(=O)n(C)c1=O do in these assays?
hgDAF12 agonist: inactive; DAX1 inh-1: inactive; hcDAF12 agonist: inactive; DAX1 inh-2: 8.5; ssDAF12 agonist: inactive

How did Cc1ccc(NC(=O)c2cc(-c3cc(Cl)ccc3O)n[nH]2)cc1C do in these assays?
hgDAF12 agonist: inactive; DAX1 inh-1: inactive; hcDAF12 agonist: inactive; DAX1 inh-2: inactive; ssDAF12 agonist: inactive

Results for CCCCNC(=O)c1cc(-c2ccc3c(c2)OCO3)on1 ?
hgDAF12 agonist: inactive; DAX1 inh-1: inactive; hcDAF12 agonist: inactive; DAX1 inh-2: inactive; ssDAF12 agonist: inactive

What do the screens show for `CCn1c(C)nc2cc(-c3nc4n(n3)Cc3ccccc3-4)ccc21`?
DAX1 inh-2: inactive

How did Nc1nc2ncc(CNc3ccc(C(=O)N[C@@H](CCC(=O)O)C(=O)O)cc3)nc2c(=O)[nH]1 do in these assays?
hgDAF12 agonist: inactive; DAX1 inh-1: inactive; hcDAF12 agonist: inactive; DAX1 inh-2: 5.2; ssDAF12 agonist: inactive

Results for COc1ccc(-c2cc3ncnc(Cl)c3s2)cc1 ?
hgDAF12 agonist: 10.9; DAX1 inh-1: inactive; hcDAF12 agonist: inactive; DAX1 inh-2: inactive; ssDAF12 agonist: inactive

What do the screens show for `CC[C@]12CCCN3CCc4c(n(c5ccccc45)[C@@](O)(C(=O)OC)C1)[C@@H]32`?
hgDAF12 agonist: inactive; DAX1 inh-1: inactive; hcDAF12 agonist: inactive; DAX1 inh-2: 5.0; ssDAF12 agonist: inactive

What do the screens show for `C[C@H]1CCCN1c1ccc2c(c1)O[C@H]1CCN(C1)S2(=O)=O`?
hgDAF12 agonist: inactive; DAX1 inh-1: inactive; hcDAF12 agonist: inactive; ssDAF12 agonist: inactive

What do the screens show for `CN(C)c1ccc(NC(=O)c2ccc3nsnc3c2)cc1`?
hgDAF12 agonist: 11.2; DAX1 inh-1: inactive; hcDAF12 agonist: inactive; DAX1 inh-2: inactive; ssDAF12 agonist: inactive

Results for Cc1ccc(Cl)cc1-c1cc(C(=O)Nc2ccc(F)cc2)[nH]n1 ?
hgDAF12 agonist: inactive; DAX1 inh-1: 4.1; hcDAF12 agonist: inactive; ssDAF12 agonist: inactive

How did CCOC(=O)[C@@]12CN(C(=O)OC(C)(C)C)CC=C1N(Cc1ccc(OC)cc1)C(=O)[C@H]2CC(=O)N1CCN(C(=O)c2ccco2)CC1 do in these assays?
hgDAF12 agonist: inactive; DAX1 inh-1: inactive; hcDAF12 agonist: inactive; ssDAF12 agonist: inactive

Results for CCOc1ccc(-c2nnc(-c3ccco3)o2)cc1OCC ?
hgDAF12 agonist: inactive; DAX1 inh-1: inactive; hcDAF12 agonist: inactive; DAX1 inh-2: 7.7; ssDAF12 agonist: inactive

Results for C=CCn1c(COc2ccccc2)nnc1SCc1ccc(C#N)cc1 ?
hgDAF12 agonist: inactive; DAX1 inh-1: inactive; hcDAF12 agonist: inactive; DAX1 inh-2: inactive; ssDAF12 agonist: inactive

What do the screens show for `CCOc1ccc(C(=O)Nc2ccc(Cl)cn2)cc1Cl`?
hgDAF12 agonist: 13; DAX1 inh-1: inactive; hcDAF12 agonist: inactive; DAX1 inh-2: inactive; ssDAF12 agonist: inactive

Results for O=C(NCc1ccccc1)C(c1ccccc1)n1c(=O)c(-c2ccco2)nc2ccccc21 (stereo unspecified) ?
hgDAF12 agonist: inactive; DAX1 inh-1: inactive; hcDAF12 agonist: inactive; ssDAF12 agonist: inactive

How did COC(=O)C1=C(C)N(Cc2ccccc2C(F)(F)F)C(=NCc2ccc(C(F)(F)F)cc2)NC1c1cccc(Cl)c1 (stereo unspecified) do in these assays?
hgDAF12 agonist: inactive; DAX1 inh-1: inactive; hcDAF12 agonist: inactive; ssDAF12 agonist: inactive

How did CCc1ccc2[nH]c(C(=O)Nc3ccc(C)c(F)c3)cc2c1 do in these assays?
hgDAF12 agonist: inactive; DAX1 inh-1: inactive; hcDAF12 agonist: 5.8; DAX1 inh-2: inactive; ssDAF12 agonist: inactive

Results for Cc1c(C(=O)NNc2c(Cl)cccc2Cl)n(C)oc1=O ?
hgDAF12 agonist: inactive; DAX1 inh-1: inactive; hcDAF12 agonist: inactive; DAX1 inh-2: 6.2; ssDAF12 agonist: inactive

How did CS(=O)(=O)N(CC(=O)N1CCCCC1)Cc1ccccc1 do in these assays?
hgDAF12 agonist: inactive; DAX1 inh-1: inactive; hcDAF12 agonist: inactive; DAX1 inh-2: 5.0; ssDAF12 agonist: inactive

What do the screens show for `COCCNS(=O)(=O)c1ccc(C2CNC(=O)C2)cc1` (stereo unspecified)?
hgDAF12 agonist: inactive; DAX1 inh-1: inactive; hcDAF12 agonist: inactive; DAX1 inh-2: 5.2; ssDAF12 agonist: inactive

How did CC(C)C[C@@H]1COc2cc(Br)ccc2S(=O)(=O)N1Cc1cn(CC2CCCCC2)nn1 do in these assays?
hgDAF12 agonist: inactive; DAX1 inh-1: inactive; hcDAF12 agonist: inactive; ssDAF12 agonist: inactive

Results for O=C(Nc1ccc(Nc2ccccc2)cc1)c1ccccc1F ?
hgDAF12 agonist: inactive; DAX1 inh-1: inactive; hcDAF12 agonist: inactive; DAX1 inh-2: inactive; ssDAF12 agonist: inactive

Results for CCOc1ccc(C(=O)Nc2cccc(C)n2)cc1 ?
hgDAF12 agonist: inactive; DAX1 inh-1: 4.0; hcDAF12 agonist: inactive; DAX1 inh-2: inactive; ssDAF12 agonist: 1.1

Results for CCc1c(C)c2cc(Cl)c(O)c(CN(C)C)c2oc1=O ?
hgDAF12 agonist: inactive; DAX1 inh-1: inactive; hcDAF12 agonist: inactive; DAX1 inh-2: inactive; ssDAF12 agonist: inactive
